# Values joined by “and” are separate entries in the source; they are usually repeats but may differ in a detail not shown here. Equal entries are not always repeated. The campaign covered roughly 5,500 compounds. About 2,000 (36%) were called active. Roughly 18% stayed inconclusive and do not appear here. No stated cut-off is given here; in the data, active means normalized growth mostly below about 0.91 (no sharp cut-off); inconclusive means no clear call, values can overlap the other calls; inactive means mostly above about 0.92. The list shows a part of the results.
# Experiment: chemical genetic growth profiling, strain panel (AID 1159580);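 further: tested at 20 µM; growth read once vehicle control cultures reached saturation at 30 °C; 1 = growth at the plate median or of vehicle wells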
# Settings: S. cerevisiae deletion strains, growth OD
compound,measurement,setting,value
COc1c(OC)c2occc2c2oc(=O)ccc12,normalized growth,"locus YAL021C, strain ccr4, stronger effect = lower value",0.988 (inactive)
same,normalized growth,"locus YAL026C, strain drs2, stronger effect = lower value",0.987 (inactive)
same,normalized growth,"locus YAL030W, strain snc1, stronger effect = lower value",0.99 (inactive)
same,normalized growth,"locus YBL061C, strain skt5, stronger effect = lower value",0.979 (inactive)
same,normalized growth,"locus YBR009C, strain hhf1, stronger effect = lower value",0.958 (inactive)
same,normalized growth,"locus YBR021W, strain FUR4, stronger effect = lower value",1.01 (inactive)
same,normalized growth,"locus YBR023C, strain chs3, stronger effect = lower value",0.976 (inactive)
same,normalized growth,"locus YBR171W, strain sec66, stronger effect = lower value",0.973 (inactive)
same,normalized growth,"locus YBR229C, strain ROT2, stronger effect = lower value",0.967 (inactive)
same,normalized growth,"locus YBR231C, strain swc5, stronger effect = lower value",0.96 (inactive)
same,normalized growth,"locus YBR279W, strain paf1, stronger effect = lower value",0.973 (inactive)
same,normalized growth,"locus YCL011C, strain gbp2, stronger effect = lower value",0.979 (inactive)
same,normalized growth,"locus YCL016C, strain dcc1, stronger effect = lower value",0.98 (inactive)
same,normalized growth,"locus YCL029C, strain bik1, stronger effect = lower value",0.983 (inactive)
same,normalized growth,"locus YCL061C, strain MRC1, stronger effect = lower value",0.978 (inactive)
same,normalized growth,"locus YCL069W, strain vba3, stronger effect = lower value",0.989 (inactive)
same,normalized growth,"locus YCR088W, strain abp1, stronger effect = lower value",0.987 (inactive)
same,normalized growth,"locus YDL005C, strain med2, stronger effect = lower value",0.998 (inactive)
same,normalized growth,"locus YDL035C, strain GPR1, stronger effect = lower value",0.924 (inactive)
same,normalized growth,"locus YDL040C, strain nat1, stronger effect = lower value",0.981 (inactive)
same,normalized growth,"locus YDL074C, strain BRE1, stronger effect = lower value",0.86 (inactive)
same,normalized growth,"locus YDL101C, strain DUN1, stronger effect = lower value",0.949 (inactive)
same,normalized growth,"locus YDL134C, strain PPH21, stronger effect = lower value",0.948 (inactive)
same,normalized growth,"locus YDL185W, strain tfp1, stronger effect = lower value",0.945 (inactive)
same,normalized growth,"locus YDL192W, strain arf1, stronger effect = lower value",0.866 (active)
same,normalized growth,"locus YDR001C, strain nth1, stronger effect = lower value",0.973 (inactive)
same,normalized growth,"locus YDR069C, strain doa4, stronger effect = lower value",1 (inactive)
same,normalized growth,"locus YDR101C, strain arx1, stronger effect = lower value",0.927 (inactive)
same,normalized growth,"locus YDR137W, strain rgp1, stronger effect = lower value",0.952 (inactive)
same,normalized growth,"locus YDR159W, strain sac3, stronger effect = lower value",1.01 (inactive)
same,normalized growth,"locus YDR162C, strain NBP2, stronger effect = lower value",0.822 (active)
same,normalized growth,"locus YDR195W, strain ref2",1.14 [resistant] (active)
same,normalized growth,"locus YDR297W, strain sur2, stronger effect = lower value",0.974 (inactive)
same,normalized growth,"locus YDR318W, strain mcm21, stronger effect = lower value",0.95 (inactive)
same,normalized growth,"locus YDR334W, strain swr1, stronger effect = lower value",0.967 (inactive)
same,normalized growth,"locus YDR335W, strain msn5, stronger effect = lower value",0.978 (inactive)
same,normalized growth,"locus YDR388W, stronger effect = lower value",0.959 (inactive)
same,normalized growth,"locus YDR392W, strain spt3, stronger effect = lower value",0.765 (inactive)
same,normalized growth,"locus YDR502C, strain sam2, stronger effect = lower value",0.918 (active)
same,normalized growth,"locus YEL003W, strain gim4, stronger effect = lower value",0.982 (inactive)
same,normalized growth,"locus YEL037C, strain rad23, stronger effect = lower value",0.981 (inactive)
same,normalized growth,"locus YEL061C, strain CIN8 (second series), stronger effect = lower value",0.984 (inactive)
same,normalized growth,"locus YEL061C, strain CIN8, stronger effect = lower value",0.963 (inactive)
same,normalized growth,"locus YER015W, strain faa2, stronger effect = lower value",0.972 (inactive)
same,normalized growth,"locus YER016W, strain bim1, stronger effect = lower value",0.984 (inactive)
same,normalized growth,"locus YER110C, stronger effect = lower value",0.949 (inactive)
same,normalized growth,"locus YER111C, strain swi4, stronger effect = lower value",0.992 (inactive)
same,normalized growth,"locus YER155C, strain BEM2 (second series), stronger effect = lower value",0.832 (active)
same,normalized growth,"locus YER155C, strain BEM2, stronger effect = lower value",0.962 (inactive)
same,normalized growth,"locus YER167W, strain BCK2, stronger effect = lower value",0.97 (inactive)
same,normalized growth,"locus YFR010W, strain ubp6, stronger effect = lower value",0.98 (inactive)
same,normalized growth,"locus YGL078C, strain dbp3, stronger effect = lower value",0.979 (inactive)
same,normalized growth,"locus YGL086W, strain mad1, stronger effect = lower value",0.937 (inactive)
same,normalized growth,"locus YGL167C, strain pmr1, stronger effect = lower value",0.975 (inactive)
same,normalized growth,"locus YGL173C, strain kem1, stronger effect = lower value",0.986 (inactive)
same,normalized growth,"locus YGL227W, strain vid30, stronger effect = lower value",0.994 (inactive)
same,normalized growth,"locus YGL240W, strain doc1, stronger effect = lower value",0.931 (inactive)
same,normalized growth,"locus YGL248W, strain PDE1, stronger effect = lower value",0.95 (inactive)
same,normalized growth,"locus YGL253W, strain hxk2, stronger effect = lower value",0.956 (inactive)
same,normalized growth,"locus YGR078C, strain PAC10, stronger effect = lower value",0.882 (inactive)
same,normalized growth,"locus YGR135W, strain pre9, stronger effect = lower value",0.881 (active)
same,normalized growth,"locus YGR252W, strain gcn5, stronger effect = lower value",0.802 (inactive)
same,normalized growth,"locus YHR013C, strain ard1, stronger effect = lower value",1.01 (inactive)
same,normalized growth,"locus YHR027C, strain rpn1, stronger effect = lower value",0.984 (inactive)
same,normalized growth,"locus YHR030C, strain SLT2, stronger effect = lower value",0.945 (inactive) and 0.955 (inactive)
same,normalized growth,"locus YHR079C, strain IRE1 (second series), stronger effect = lower value",0.977 (inactive)
same,normalized growth,"locus YHR079C, strain IRE1, stronger effect = lower value",0.944 (inactive)
same,normalized growth,"locus YHR094C, strain hxt1, stronger effect = lower value",0.985 (inactive)
same,normalized growth,"locus YHR129C, strain ARP1, stronger effect = lower value",0.959 (inactive)
same,normalized growth,"locus YHR142W, strain chs7, stronger effect = lower value",0.904 (inactive)
same,normalized growth,"locus YHR200W, strain rpn10, stronger effect = lower value",0.923 (inactive)
same,normalized growth,"locus YIL066C, strain RNR3, stronger effect = lower value",0.88 (inactive)
same,normalized growth,"locus YIL073C, strain SPO22, stronger effect = lower value",0.955 (inactive)
same,normalized growth,"locus YIL125W, strain kgd1, stronger effect = lower value",0.979 (inactive)
same,normalized growth,"locus YIR030C, strain dcg1, stronger effect = lower value",0.962 (inactive)
same,normalized growth,"locus YJL092W, strain hpr5, stronger effect = lower value",0.972 (inactive)
same,normalized growth,"locus YJL095W, strain BCK1 (second series), stronger effect = lower value",0.974 (inactive)
same,normalized growth,"locus YJL095W, strain BCK1, stronger effect = lower value",0.785 (active) and 0.957 (inactive)
same,normalized growth,"locus YJL115W, strain asf1, stronger effect = lower value",0.984 (inactive)
same,normalized growth,"locus YJL129C, strain trk1, stronger effect = lower value",0.993 (inactive)
same,normalized growth,"locus YJL134W, strain LCB3, stronger effect = lower value",0.967 (inactive)
same,normalized growth,"locus YJL154C, strain vps35, stronger effect = lower value",0.987 (inactive)
same,normalized growth,"locus YJL164C, strain tpk1, stronger effect = lower value",0.966 (inactive)
same,normalized growth,"locus YJL166W, strain qcr8, stronger effect = lower value",0.945 (inactive)
same,normalized growth,"locus YJL168C, strain set2, stronger effect = lower value",0.977 (inactive)
same,normalized growth,"locus YJL187C, strain SWE1 (second series), stronger effect = lower value",0.947 (inactive)
same,normalized growth,"locus YJL187C, strain SWE1, stronger effect = lower value",0.973 (inactive)
same,normalized growth,"locus YJR043C, strain POL32, stronger effect = lower value",0.887 (inactive)
